# ClpP mod = qHTS Assay for Activators of ClpP | ATP-dependent Clp protease proteolytic subunit (Bacillus subtilis (strain 168)), P80244 | purified B. subtilis ClpP, FRET peptide cleavage, 20 min | Potency, µM (series often up to 57.5 µM), for inactives: at the highest dose activity change, negative = active | 340,000 tested, 1.9% active | AID 651965, 2013; active means well fitted falling curve with a large enough effect; inconclusive means small, poorly fitted or top-dose-only effect; inactive means no such curve, though single readings can be large or run the other way; further: potency means the concentration at half of the fitted maximal effect; the source files actives as falling curves though it sought activators and does not explain the sign; nearly all actives have a fitted effect of over 65% in size
#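 FRET quenching reversal measured ClpP activation: 10 microg/mL B. subtilis ClpP at pH 8 with the FRET-FV decapeptide, read at 430 nm after 320 nm excitation. The 20-min minus 0-min signal was scaled between DMSO/no-enzyme wells and ADEP (5.8 microM final).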
# GLP-1R inv ag = qHTS of GLP-1 Receptor Inverse Agonists (Inhibition Mode) | Glucagon-like peptide 1 receptor (Homo sapiens), P43220 | HEK293 GLP-1R CRE-luciferase, luminescence, 24 h; GLP-1R form is constitutively active | Potency, µM (doses to about 38.3 µM), without a hit: at the top dose activity change, negative = inhibition, actives largely listed as inhibitors | 410,000 tested, 1.6% active | AID 624417, 2012; further: potency means the concentration at half of the fitted maximal effect; on the % scale 0 is the no-effect control and ±100 the full control effect; nearly all actives have a fitted effect of over 55% in size
#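 Inverse agonism was detected as reduced cAMP-driven luciferase luminescence after 24 h compound treatment. The cells were HEK293 clones expressing constitutively active human GLP-1R with the reporter. Reporter-only and GPR119 cell lines served as counterscreen controls.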
# DRD3 agonist = qHTS of D3 Dopamine Receptor Agonist: qHTS | D(3) dopamine receptor (Homo sapiens), P35462 | D3R DiscoveRx beta-arrestin cells, luminescence, 90 min | max activation, % | AID 652048, 2013 | 410,000 tested, 0.58% active; in the data active means max activation above about 30%; further: 0% is about no effect
#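 Agonist-mode cell screen: cells plated at 1500/well and incubated overnight at 37 °C, then exposed to library compounds for 90 min at 37 °C. Detection reagent was added for 30–60 min at room temperature, and luminescence was read.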
# GLP-1R agonist = qHTS of GLP-1 Receptor Agonists | Glucagon-like peptide 1 receptor (Homo sapiens), P43220 | HEK293 GLP-1R CRE-luciferase, luminescence, 4-6 h; cells express a hypersensitive GLP-1R form | Potency, µM (highest dose often 45.6 µM), for inactives: at the top dose activation, actives largely listed as activators | 380,000 tested, 0.007% active | AID 624172, 2012; further: potency means the concentration at half of the fitted maximal effect; % of control where 0% means no effect
# GLP1R cytotox = qHTS of GLP-1 Receptor Inverse Agonists: Cytotox Screen. HEK293 cAMP-luciferase reporter cells, luminescence, 24 h. Potency, µM (top dose mostly 38.3 µM), inactives show top-dose activity change, negative = inhibition, usual class: inhibitors. 410,000 tested, 0.13% active. AID 624418, 2012;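 further: loss of luciferase light is scored as toxicity; potency means the concentration at half of the fitted maximal effect; on the % scale 0 is the no-effect control and ±100 the full control effect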
#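 Seeding density was 200 cells/uL; after overnight-length (12 h) culture, 23 nL compounds went on for 24 h at 37 °C. Readout used a luciferase detection reagent, luminescence taken after 12 min at room temperature.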
# DRD3 antagonist = qHTS of D3 Dopamine Receptor Antagonist: qHTS; max response, negative = inhibition, %; 360,000 tested, 2.5% active; D3R cells, DiscoveRx beta-arrestin luminescence, antagonist mode; hits give low values; AID 652054, 2013; in the data active means max response below about -50%; inconclusive means no clear call, values can overlap the other calls; further: on the % scale 0 is the no-effect control and ±100 the full control effect
#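 Cells plated overnight at 1500 cells/well, then exposed to library compounds with dopamine controls for 90 minutes at 37 degrees C. DiscoveRx reagent added for 30–60 minutes at room temperature; luminescence read, quantitative HTS format.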
# Active calls of the source: *; u = inconclusive; x = no result shown; [ ] = dose if it differs, or a comment. This is a sample that favours compounds with a hit; in the whole collection about 5.7% have one here. Unless noted, the call rests on the fitted dose curve; in most records, active means well fitted curve in the direction sought with a large enough effect; inconclusive means small, poorly fitted or top-dose-only effect, or another doubt; inactive means no such curve, though single readings can be large; an effect the other way counts as inactive or inconclusive.
SMILES,ClpP mod,GLP-1R inv ag,DRD3 agonist,GLP-1R agonist,GLP1R cytotox,DRD3 antagonist
C/C(=N\NC(=O)Cn1nc(C)c([N+](=O)[O-])c1C)c1ccc(Cl)s1,x,-7%,-2,6%,-17%,-62*
COc1cccc(-n2nnnc2S(C)(=O)=O)c1,-3%,u,-8,-5%,-15%,-77*
COc1cc(SC)ccc1C(=O)N(CC(=O)Nc1ccccc1Br)Cc1ccco1,x,10µM*,-5,16%,0%,0
COc1ccc2nc(NC(=O)CN3CCOCC3)sc2c1,0%,8%,-4,-10%,-1%,15
Cc1ccc(-n2nc(CO)c(C(=O)NCc3cccnc3)n2)cc1C,16µM*,u,-32,x,-36%,x
O=C(NC(c1ccccc1)c1ccsc1)C1CCN(Cc2ccc(Oc3ccccc3)cc2)CC1 (configuration not stated),1%,u,-19,21%,-3%,-100*
Cc1c(C(=O)N2CCN(c3ccccc3)CC2)oc2c(F)cccc12,-4%,-27%,-2,13%,17%,-12
O=C(Cn1cc(S(=O)(=O)Cc2cccc(Cl)c2)c2ccccc21)Nc1ccccc1C(F)(F)F,-24%,-17%,-8,x,-1%,x
COc1cccc(C(NC(C)=O)c2nc(-c3cnn(C)c3)cs2)c1 (configuration not stated),1%,-10%,8,16%,2%,21
c1ccc(-c2oc3ncnc(NCCCN4CCOCC4)c3c2-c2ccccc2)cc1,-6%,-23%,-2,6%,-17%,-65*
O=C(CSc1ccc(C(F)(F)F)cc1[N+](=O)[O-])Nc1ccc2ccccc2c1,28µM*,13%,20,-8%,1%,2
C/C(CC(=O)Nc1cccc2c1CCCC2)=N\NC(=O)c1cccc2ccccc12,1%,u,-12,-1%,u,0
CC1(C)Cc2c(C#N)c(SCCO)nc(N3CCOCC3)c2CO1,-2%,17%,-20,15%,-3%,-13
CCCCC[C@H](O)/C=C\[C@@H]1[C@H](O)CC(=O)[C@@H]1CCCCCCC(=O)O,x,x,x,4%[19.8 µM],x,x
Cc1ccc(C)c(NC(=O)c2ccc(OCc3c(C)noc3C)cc2)c1,32µM*,-16%,-4,-2%,2%,18
Cc1nc(N2CCOCC2)c2c(C(=O)NCCc3ccccc3)c(C)oc2n1,-4%,15%,-14,x,15%,x
COc1ccc(C(=O)O/N=C(\N)Cc2ccc(Cl)cc2)cc1OC,-3%,7.9µM*,4,8%,u,19
Cc1cc(=O)oc2cc(OCC(=O)N3CCCC3)ccc12,5%,13%,-2,3%,6%,u
O=S(=O)(c1cccc(C(F)(F)F)c1)N1CCC(Oc2ccc(-n3cnnn3)cc2)CC1,2%,-7%,2,x,11%,x
Cc1ccc(S(=O)(=O)N2CCN(C(=O)C3CC3C)CC2)c(C)c1 (configuration not stated),0%,-18%,3,19%,-6%,-64*
S=C(NCCCc1cnc[nH]1)NCCCN(CCc1ccc(Cl)cc1)c1ccc(Br)cn1,-2%,x,x,x,x,x
Cc1cccc(CSCCNC(=O)C2CCN(S(=O)(=O)Cc3ccccc3)CC2)c1,0%,-9%,-2,x,-11%,x
Cc1cccc(C(=O)Nc2ccccc2C(=O)OCC(=O)Nc2ccc(C#N)cc2)c1,16µM*,4%,3,-23%,-18%,11
Cc1nc(N2CCN(c3ccccn3)CC2)c2c(C)c(C(=O)Nc3ccc(Cl)cc3)sc2n1,-15%,0%,1,-3%,-3%,31
COC(=O)c1ccccc1NC(=O)N1CCCC1,16µM*,9%,1,8%,-14%,2
SMILES,ClpP mod,GLP-1R inv ag,DRD3 agonist,GLP-1R agonist,GLP1R cytotox,DRD3 antagonist
COc1ccc2nc(NC(=O)c3cccc(N4C(=O)CCC4=O)c3)sc2c1,-2%,-9%,0,5%,4%,-26
CCOC(=O)CSc1nc2ccc(NC(=O)COc3ccc(F)cc3)cc2s1,6%,0%,-9,x,-4%,x
COc1ccc2c(c1)CCc1c(C(=O)N3CC4(C)CC3CC(C)(C)C4)noc1-2 (configuration not stated),-2%,13µM*,13,2%,-11%,7
CCOc1ccc(-c2[nH]ncc2-c2ccccc2)c(O)c1,-19%,10µM*,2,5%,-3%,-26
COc1ccc(CNCCS(=O)(=O)NC2CCCC2)cc1,-3%,1%,-41,-1%,-6%,-25
CC(C)NC(=O)N1CCC(n2nccc2NC(=O)CCOc2ccccc2)CC1,1%,-25%,3,-4%,-9%,5
CCOc1ccccc1-c1nc(-c2ccc(-c3ccccc3)nc2OCC)no1,13µM*,-27%,5,x,1%,x
O=c1[nH]cnc2c1C1(CCCC1)Cc1ccccc1-2,13µM*,u,-9,0%,11%,-8
CC(C)N(c1ccccc1)c1ccc(NC(=S)NCCN(C)C)cc1,x,u,-13,9%,u,-73*
COc1cccc(COC(=O)C(Cc2ccccc2)NC(=O)c2ccco2)c1 (configuration not stated),0%,11%,-1,-1%,-25%,0
O=C(Nc1ncnc2nc[nH]c12)c1ccccc1,1%,x,x,x,x,x
Cc1ccc(NC(=O)CN2CCc3ccccc3C2)cc1S(=O)(=O)N(C)C,x,u,-2,5%,-7%,u
Cc1ccc(C(=O)Nc2ccccc2C(=O)O)cc1S(=O)(=O)N1CCCCCC1,2%,6%,17,x,-5%,x
O=S(=O)(c1ccccc1)N1CCN(C(=S)Nc2ccc(F)cc2)CC1,20µM*,-3%,2,-7%,-11%,13
CCCCc1nc(N2CCOCC2)c(C#N)c2c1COC(C)(C)C2,28µM*,u,0,0%,18%,22
Cc1cccc(-c2nnc(NC(=O)c3ccc(Cl)cc3)o2)c1,-1%,-11%,-18,-12%,-24%,-97*
Fc1ccc(-c2csc(=Nc3cccc(C(F)(F)F)c3)n2Cc2ccc3c(c2)OCO3)cc1,-1%,u,-7,x,14%,x
Cc1cccc(Oc2nc(-c3ccccc3)cc(C)c2S(C)(=O)=O)c1C,u,u,-2,6%,17%,26
COc1ccc(-c2nc(C(=O)Nc3cccc(C(C)=O)c3)nn2-c2ccccc2Cl)cc1,-5%,-26%,-11,x,-6%,x
